Measured values as given in PubChem BioAssay (Tox21).
“And” between values parts separate entries of the source, which are not always exact repeats. Identical values can stand only once. Inconclusive results are not listed. Entries that show only a call come without a potency. Some structures have more than one record in an assay (separate samples or runs), and their calls can disagree. The source made the active and inactive calls. The call rests on the fitted dose curve; in most records, active means well fitted curve in the direction sought with a large enough effect in the repeat runs; inconclusive means weak or mixed curves; inactive means no such curve, though single readings can be large; an effect the other way counts as inactive or inconclusive.

assay: A CellTox Green Cytotoxicity Assay to monitor cytotoxicity in HEK293 cells - 24 hour (AID 1224875); settings: CellTox Green fluorescence; series mostly up to 76.8 µM; activity change: at the top concentration; further: nearly all actives have a fitted effect of over 45% in size
Method in brief: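 Each value comes from one timepoint of a single continuous run in which HEK293 cells with CellTox Green were exposed to compound for up to 40 h at 37 C, dye fluorescence rising with cell death.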

Row | Compound | Potency | activity change
1 | COC(=O)CCCCC(=O)OC | inactive | 
2 | O=C(NCC1CCCCN1)c1cc(OCC(F)(F)F)ccc1OCC(F)(F)F (stereo not drawn) | inactive | 
3 | CCCCCNCCCCC | inactive | 
4 | OB(O)O | inactive | 
5 | C=C(C)CC(C)(C)C | inactive | 
6 | O=[N+]([O-])c1cc(C(F)(F)F)ccc1Cl |  | -14% (inactive)
7 | CCCCCCC(=O)O | inactive | 
8 | CC(=O)OC/C=C(\C)CCC=C(C)C | inactive | 
9 | OC[C@H]1O[C@@H](Oc2ccc(O)cc2)[C@H](O)[C@@H](O)[C@@H]1O | inactive | 
10 | CC1(C)C(=O)N(Cl)C(=O)N1Cl | inactive | 
11 | CC(=O)c1nccs1 | inactive | 
12 | COc1ccc2cc3[n+](cc2c1OC)CCc1cc2c(cc1-3)OCO2 | inactive | 
13 | CC(O)CNCC(C)O (stereo not drawn) | inactive | 
14 | Cc1ccccc1Cl | inactive | 
15 | CO[Si](CCCNCCN)(OC)OC | inactive | 
16 | Oc1ccc(Cc2ccccc2O)cc1 | inactive | 
17 | CCCN(CCC)C(=O)SCC | inactive | 
18 | CS(=O)(=O)c1ccc(Cl)cc1 | inactive | 
19 | CC[N+](CC)(CC(=O)Nc1c(C)cccc1C)Cc1ccccc1 | inactive | 

Row | Compound | Potency | activity change
20 | COc1ccc([C@@H]2CC(=O)c3c(O)cc(O[C@@H]4O[C@H](CO[C@@H]5O[C@@H](C)[C@H](O)[C@@H](O)[C@H]5O)[C@@H](O)[C@H](O)[C@H]4O)cc3O2)cc1OC | inactive | 
21 | C1CCCNCC1 | inactive | 
22 | NC(=O)NC(N)=O | inactive | 
23 | O=[N+]([O-])c1ccccc1C(F)(F)F | inactive | 
24 | CC(=O)OC(C)(C)C1CC=C(C)CC1 (stereo not drawn) | inactive | 
25 | CCCCCCCC(=O)O |  | -3.08% (inactive)
26 | CC(COCC(C)OC(=O)c1ccccc1)OC(=O)c1ccccc1 (stereo not drawn) | inactive | 
27 | Cc1ccncc1 | inactive | 
28 | COc1c(Cl)ccc(Cl)c1C(=O)O | inactive | 
29 | CN=C(NC#N)NCCSCc1nc[nH]c1C | inactive | 
30 | OCC(O)CS (stereo not drawn) | inactive | 
31 | CCOC(=O)CC(=O)OCC | inactive | 
32 | COC(=O)/C=C\C(=O)OC | inactive | 
33 | CC1=CC(=O)CC(C)(C)C1 |  | -14.1% (inactive)
34 | CC(=O)CC(=O)N(C)C | inactive | 
35 | O=c1n(CCCN2CCN(c3cccc(Cl)c3)CC2)nc2ccccn12 | inactive | 
36 | N#CCC(=O)O | inactive | 
37 | NC(=O)c1ncn([C@@H]2O[C@H](CO)[C@@H](O)[C@H]2O)n1 | inactive | 
38 | c1cnc2c(c1)ccc1cccnc12 | inactive | 

assay: A CellTox Green Cytotoxicity Assay to monitor cytotoxicity in HepG2 cells - 16 hour (AID 1224876); settings: CellTox Green fluorescence; series mostly up to 76.8 µM; cytotoxicity increase: at the top concentration; further: nearly all actives have a fitted effect of over 45% in size; further: potency means the concentration at half of the fitted maximal effect
Method in brief: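 Continuous culture of HepG2 cells with a membrane-impermeant DNA dye; rising fluorescence marks dead cells. Compound exposure lasted up to 40 h at 37 C, with reads every 8 h from 0 h.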

Row | Compound | Potency | cytotoxicity increase
39 | CCCCCNCCCCC | inactive | 
40 | OB(O)O | inactive | 
41 | C=C(C)CC(C)(C)C | inactive | 
42 | O=[N+]([O-])c1cc(C(F)(F)F)ccc1Cl | inactive | 
43 | CCCCCCC(=O)O | inactive | 
44 | CC(=O)OC/C=C(\C)CCC=C(C)C | inactive | 
45 | OC[C@H]1O[C@@H](Oc2ccc(O)cc2)[C@H](O)[C@@H](O)[C@@H]1O | inactive | 
46 | CC(=O)c1nccs1 | inactive | 
47 | COc1ccc2cc3[n+](cc2c1OC)CCc1cc2c(cc1-3)OCO2 | inactive | 
48 | CC(O)CNCC(C)O (stereo not drawn) | inactive | 
49 | Cc1ccccc1Cl | inactive | 
50 | CO[Si](CCCNCCN)(OC)OC | inactive and 49 µM (active) | 
51 | Oc1ccc(Cc2ccccc2O)cc1 | inactive | 
52 | CCCN(CCC)C(=O)SCC | inactive | 
53 | CS(=O)(=O)c1ccc(Cl)cc1 | inactive and 38.9 µM (active) | 
54 | CC[N+](CC)(CC(=O)Nc1c(C)cccc1C)Cc1ccccc1 | inactive | 

Row | Compound | Potency | cytotoxicity increase
55 | COc1ccc([C@@H]2CC(=O)c3c(O)cc(O[C@@H]4O[C@H](CO[C@@H]5O[C@@H](C)[C@H](O)[C@@H](O)[C@H]5O)[C@@H](O)[C@H](O)[C@H]4O)cc3O2)cc1OC | inactive | 
56 | C1CCCNCC1 | inactive | 
57 | NC(=O)NC(N)=O | inactive | 
58 | O=[N+]([O-])c1ccccc1C(F)(F)F | inactive | 
59 | CC(=O)OC(C)(C)C1CC=C(C)CC1 (stereo not drawn) | inactive | 
60 | CCCCCCCC(=O)O | inactive | 
61 | CC(COCC(C)OC(=O)c1ccccc1)OC(=O)c1ccccc1 (stereo not drawn) | inactive | 
62 | Cc1ccncc1 | inactive | 
63 | COc1c(Cl)ccc(Cl)c1C(=O)O | inactive | 
64 | CN=C(NC#N)NCCSCc1nc[nH]c1C |  | 5.07% (inactive)
65 | OCC(O)CS (stereo not drawn) | inactive | 
66 | COC(=O)/C=C\C(=O)OC | inactive | 
67 | CC1=CC(=O)CC(C)(C)C1 | inactive | 
68 | O=c1n(CCCN2CCN(c3cccc(Cl)c3)CC2)nc2ccccn12 | inactive | 
69 | N#CCC(=O)O | inactive | 
70 | c1cnc2c(c1)ccc1cccnc12 | inactive | 

assay: qHTS RealTime-Glo MT Cell Viability Assay in HepG2 cells - 32 hour (AID 1224877); settings: RealTime-Glo luminescence; series mostly up to 76.8 µM; activity change, negative = cytotoxic: at the top concentration; further: nearly all actives have a fitted effect of over 55% in size
Method in brief: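 Real-time, nonlytic viability: 600 HepG2 cells/well mixed with NanoLuc enzyme plus prosubstrate; 5 h settle, compound (DMSO) added by pintool; luminescence monitored over 40 h at 37 C.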

Row | Compound | Potency
71 | COC(=O)CCCCC(=O)OC | inactive
72 | O=C(NCC1CCCCN1)c1cc(OCC(F)(F)F)ccc1OCC(F)(F)F (stereo not drawn) | inactive
73 | CCCCCNCCCCC | inactive
74 | OB(O)O | inactive
75 | C=C(C)CC(C)(C)C | inactive
76 | O=[N+]([O-])c1cc(C(F)(F)F)ccc1Cl | inactive
77 | CCCCCCC(=O)O | inactive
78 | CC(=O)OC/C=C(\C)CCC=C(C)C | inactive
79 | OC[C@H]1O[C@@H](Oc2ccc(O)cc2)[C@H](O)[C@@H](O)[C@@H]1O | inactive
80 | CC1(C)C(=O)N(Cl)C(=O)N1Cl | inactive
81 | CC(=O)c1nccs1 | inactive
82 | COc1ccc2cc3[n+](cc2c1OC)CCc1cc2c(cc1-3)OCO2 | inactive
83 | CC(O)CNCC(C)O (stereo not drawn) | inactive
84 | Cc1ccccc1Cl | inactive
85 | CO[Si](CCCNCCN)(OC)OC | inactive
86 | Oc1ccc(Cc2ccccc2O)cc1 | inactive
87 | CCCN(CCC)C(=O)SCC | inactive
88 | CS(=O)(=O)c1ccc(Cl)cc1 | inactive
89 | CC[N+](CC)(CC(=O)Nc1c(C)cccc1C)Cc1ccccc1 | inactive

Row | Compound | Potency
90 | COc1ccc([C@@H]2CC(=O)c3c(O)cc(O[C@@H]4O[C@H](CO[C@@H]5O[C@@H](C)[C@H](O)[C@@H](O)[C@H]5O)[C@@H](O)[C@H](O)[C@H]4O)cc3O2)cc1OC | inactive
91 | C1CCCNCC1 | inactive
92 | NC(=O)NC(N)=O | inactive
93 | O=[N+]([O-])c1ccccc1C(F)(F)F | inactive
94 | CC(=O)OC(C)(C)C1CC=C(C)CC1 (stereo not drawn) | inactive
95 | CCCCCCCC(=O)O | inactive
96 | CC(COCC(C)OC(=O)c1ccccc1)OC(=O)c1ccccc1 (stereo not drawn) | inactive
97 | Cc1ccncc1 | inactive
98 | COc1c(Cl)ccc(Cl)c1C(=O)O | inactive
99 | CN=C(NC#N)NCCSCc1nc[nH]c1C | inactive
100 | OCC(O)CS (stereo not drawn) | inactive
101 | CCOC(=O)CC(=O)OCC | inactive
102 | COC(=O)/C=C\C(=O)OC | inactive
103 | CC1=CC(=O)CC(C)(C)C1 | inactive
104 | CC(=O)CC(=O)N(C)C | inactive
105 | O=c1n(CCCN2CCN(c3cccc(Cl)c3)CC2)nc2ccccn12 | inactive
106 | N#CCC(=O)O | inactive
107 | NC(=O)c1ncn([C@@H]2O[C@H](CO)[C@@H](O)[C@H]2O)n1 | inactive
108 | c1cnc2c(c1)ccc1cccnc12 | inactive
